Inconclusive results are not listed. Calls of active or inactive are those of the source. Unless noted, calls come from the whole dose curve; as a rule, active = well fitted curve in the direction sought with a large enough effect; inconclusive = small, poorly fitted or top-dose-only effect, or another doubt; inactive = no such curve, though single readings can be large; an effect the other way counts as inactive or inconclusive.
How the values were obtained:
[1] = target: Ubiquitin carboxyl-terminal hydrolase 1 (Homo sapiens) (UniProt O94782); test: Inhibitors of USP1/UAF1: Pilot qHTS (AID 504865); note: nearly all actives have a fitted effect of over 35% in size; note: potency is the fitted concentration of half-maximal effect
Ubiquitin carboxyl-terminal hydrolase 1 (Homo sapiens), sequence (O94782 whole entry, looked up): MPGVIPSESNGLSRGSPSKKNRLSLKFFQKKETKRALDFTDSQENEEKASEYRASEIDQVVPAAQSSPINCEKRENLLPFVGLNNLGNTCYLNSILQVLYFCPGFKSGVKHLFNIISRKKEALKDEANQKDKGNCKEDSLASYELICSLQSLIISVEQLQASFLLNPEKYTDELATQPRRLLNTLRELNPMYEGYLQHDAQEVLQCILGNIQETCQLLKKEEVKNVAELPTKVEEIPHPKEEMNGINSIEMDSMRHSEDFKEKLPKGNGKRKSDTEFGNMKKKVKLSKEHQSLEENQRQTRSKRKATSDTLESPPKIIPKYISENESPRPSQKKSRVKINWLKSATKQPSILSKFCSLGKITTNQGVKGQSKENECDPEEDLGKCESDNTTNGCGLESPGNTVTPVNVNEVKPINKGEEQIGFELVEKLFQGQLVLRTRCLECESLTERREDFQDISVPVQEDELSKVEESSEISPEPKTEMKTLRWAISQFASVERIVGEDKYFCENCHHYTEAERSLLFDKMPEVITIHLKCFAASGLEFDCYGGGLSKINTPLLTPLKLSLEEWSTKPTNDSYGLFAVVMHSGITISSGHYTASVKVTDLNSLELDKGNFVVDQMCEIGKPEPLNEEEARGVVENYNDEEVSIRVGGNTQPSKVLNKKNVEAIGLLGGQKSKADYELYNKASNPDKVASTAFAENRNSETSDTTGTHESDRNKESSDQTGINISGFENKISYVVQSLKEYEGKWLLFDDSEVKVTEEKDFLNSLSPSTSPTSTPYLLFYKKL
Procedure, shortened: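 Enzyme-free wells gave the negative control, while test wells held 1nM USP1/UAF1 preincubated with compound for 15 min at room temperature. Ub-Rho at 150nM final started the reaction, and fluorescence at 480/540 nm was recorded kinetically.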

[2] = S16 Schwann cell PMP22 intronic element firefly luciferase assay (AID 624032); note: nearly all actives have a fitted effect of over 30% in size; note: potency is the fitted concentration of half-maximal effect
Procedure, shortened: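 Rat S16 Schwann cells stably carrying a PMP22 intronic element-driven Fluc reporter were seeded overnight, then exposed to compounds for 24 h at 37 °C. Luminescence was normalized to PTC124 (positive control) and DMSO (0% activity).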

[3] = S16 Schwann cell PMP22 intronic element beta-lactamase assay (AID 624044; calls by dose curve; note: nearly all actives have a fitted effect of over 15% in size; note: potency is the fitted concentration of half-maximal effect); conditions: S16 rat Schwann cells, PMP22 element beta-lactamase FRET, 24 h; ratio activity, negative = inhibition: at 38.3 µM (top of the series)
Procedure, shortened: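 Beta-lactamase reporter under a PMP22 intronic regulatory element in stable S16 rat Schwann cells; 24 h compound exposure. 460 nm blue signal normalized between DMSO (0%) and potassium clavulanate, with 535 nm FRET tracking viability; curves classed by r2 and response.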

CP335 = test: qHTS profiling for inhibitors of Plasmodium falciparum proliferation (AID 504749); note: nearly all actives have a fitted effect of over 60% in size; note: potency is the fitted concentration of half-maximal effect; conditions: P. falciparum in erythrocytes, SYBR Green DNA, 72 h; series mostly up to 28.7 µM
Procedure, shortened: (§1)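 Quantitative HTS: compounds pinned into medium, infected erythrocytes added (0.3% parasitemia, 2.5% hematocrit), 72 h culture at 37 C under 5% CO2. Saponin/Triton lysis with SYBR Green I, overnight RT, then fluorescence read.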

DFO2036 = test: as above; conditions: P. falciparum in erythrocytes, SYBR Green DNA, 72 h; series mostly up to 28.7 µM
Procedure, shortened: as §1

DIV17 = test: as above; conditions: P. falciparum in erythrocytes, SYBR Green DNA, 72 h; series mostly up to 28.7 µM
Procedure, shortened: as §1

DIV30 = test: as above; conditions: P. falciparum in erythrocytes, SYBR Green DNA, 72 h; series mostly up to 28.7 µM
Procedure, shortened: as §1

PC26 = test: as above; conditions: P. falciparum in erythrocytes, SYBR Green DNA, 72 h; series mostly up to 28.7 µM
Procedure, shortened: as §1

W2 = test: as above; conditions: P. falciparum in erythrocytes, SYBR Green DNA, 72 h; series mostly up to 28.7 µM
Procedure, shortened: as §1

[4] = target: Tumor susceptibility gene 101 protein (Homo sapiens) (UniProt Q99816); test: qHTS Assay for Iinhibitors of HIV-1 Budding by Blocking the Interaction of PTAP/TSG101: Hit Validation (AID 651600); note: nearly all actives have a fitted effect of over 70% in size
Tumor susceptibility gene 101 protein (Homo sapiens), sequence (Q99816 whole entry, looked up): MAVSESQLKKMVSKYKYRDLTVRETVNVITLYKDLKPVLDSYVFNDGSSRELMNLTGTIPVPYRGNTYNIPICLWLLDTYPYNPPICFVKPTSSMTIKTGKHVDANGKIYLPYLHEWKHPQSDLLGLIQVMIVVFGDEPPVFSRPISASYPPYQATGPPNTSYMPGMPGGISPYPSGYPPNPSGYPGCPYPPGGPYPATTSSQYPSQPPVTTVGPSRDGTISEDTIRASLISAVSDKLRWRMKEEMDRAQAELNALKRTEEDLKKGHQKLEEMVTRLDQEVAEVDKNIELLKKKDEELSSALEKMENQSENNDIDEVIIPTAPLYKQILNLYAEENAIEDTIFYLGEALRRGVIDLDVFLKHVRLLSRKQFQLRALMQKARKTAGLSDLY
Procedure, shortened: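 Measuring PTAP–Tsg101 interaction by FP: protein at 10 uM and fluorescent peptide at 50 nM (final), buffer 10 mM HEPES pH 7.5 with 0.15 M NaCl, 3 mM EDTA, 0.1 mM TCEP, 0.01% Tween 20; 20 min incubation, r.t.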

[5] = target: Mitogen-activated protein kinase 10 (Mus musculus) (UniProt Q61831); test: JNK3 AlphaScreen Assay (AID 530; active = well fitted curve in either direction with a large enough effect, not every such curve was filed as active;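 note: kinase came from lysate of stimulated human HepG2 cells; signal reports phosphorylation of biotinylated GST-cJun 1-79 at Ser73 with 10 µM ATP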)
Procedure, shortened: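 Phosphorylation of biotinylated GST-cJun(1-79) at Ser73 is measured by AlphaScreen proximity luminescence. Enzyme is JNK3 in HepG2 lysates activated with interleukin-1beta and tumor necrosis factor alpha; ATP is 10 uM final.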

[6] = target: 3',5'-cyclic-AMP phosphodiesterase 4B (Homo sapiens) (UniProt Q07343); test: qHTS Assay for Inhibitors of PDE-IV (AID 607; active = well fitted activation curve with a large enough effect in the main read-out, with a control signal flat, not every such curve was filed as active)
3',5'-cyclic-AMP phosphodiesterase 4B (Homo sapiens), sequence (Q07343 whole entry, looked up): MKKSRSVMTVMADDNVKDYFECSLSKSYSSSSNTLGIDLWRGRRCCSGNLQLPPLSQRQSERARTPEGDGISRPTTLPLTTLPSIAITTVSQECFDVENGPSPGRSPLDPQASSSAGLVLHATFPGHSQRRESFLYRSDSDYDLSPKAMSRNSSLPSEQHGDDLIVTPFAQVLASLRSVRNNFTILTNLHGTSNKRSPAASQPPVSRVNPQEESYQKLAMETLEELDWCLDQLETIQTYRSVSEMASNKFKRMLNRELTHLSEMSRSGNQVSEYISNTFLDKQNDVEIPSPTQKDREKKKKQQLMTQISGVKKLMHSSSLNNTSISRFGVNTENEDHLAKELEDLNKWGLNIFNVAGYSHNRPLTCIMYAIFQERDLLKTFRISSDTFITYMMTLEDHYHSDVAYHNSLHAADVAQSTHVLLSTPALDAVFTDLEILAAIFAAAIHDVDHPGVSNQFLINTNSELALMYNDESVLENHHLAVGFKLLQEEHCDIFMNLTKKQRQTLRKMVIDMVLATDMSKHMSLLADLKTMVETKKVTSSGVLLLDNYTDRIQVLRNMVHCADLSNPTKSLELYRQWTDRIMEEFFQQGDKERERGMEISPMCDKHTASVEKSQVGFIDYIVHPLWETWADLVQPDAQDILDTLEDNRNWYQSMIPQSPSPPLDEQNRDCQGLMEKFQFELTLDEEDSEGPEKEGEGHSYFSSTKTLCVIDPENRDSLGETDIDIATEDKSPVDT
Procedure, shortened: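 Cell-based read-out of cAMP via a modified cyclic nucleotide-gated channel and membrane potential dye (535/590 nm) in HEK293 cells expressing PDE4 endogenously. Compounds tested up to 22.9 uM final; 100 uM RO 20-1724 reference.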

[7] = target: Cytochrome P450 3A4 (Homo sapiens) (UniProt P08684); test: qHTS Assay for Inhibitors and Substrates of Cytochrome P450 3A4 (AID 884); note: nearly all actives have a fitted effect of over 50% in size; note: potency is the fitted concentration of half-maximal effect
Cytochrome P450 3A4 (Homo sapiens), sequence (P08684 whole entry, looked up): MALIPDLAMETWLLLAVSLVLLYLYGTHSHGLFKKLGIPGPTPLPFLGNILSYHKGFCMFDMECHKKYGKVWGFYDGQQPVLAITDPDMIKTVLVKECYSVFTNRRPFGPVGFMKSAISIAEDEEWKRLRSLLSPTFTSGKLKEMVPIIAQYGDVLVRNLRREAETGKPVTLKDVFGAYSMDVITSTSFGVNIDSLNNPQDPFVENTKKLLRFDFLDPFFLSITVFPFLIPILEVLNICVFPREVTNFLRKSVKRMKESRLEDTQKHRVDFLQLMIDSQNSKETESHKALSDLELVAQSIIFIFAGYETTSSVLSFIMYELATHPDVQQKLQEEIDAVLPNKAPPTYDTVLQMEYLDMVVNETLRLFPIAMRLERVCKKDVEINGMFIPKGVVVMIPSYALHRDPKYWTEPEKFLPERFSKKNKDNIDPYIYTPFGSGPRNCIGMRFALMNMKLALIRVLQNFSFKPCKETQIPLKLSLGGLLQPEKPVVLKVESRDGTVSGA
Procedure, shortened: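 Luminescent readout of luciferin produced by CYP3A4 (20 nM) dealkylation of Luciferin-PPXE, 25 uM (its KM). NADPH-driven reaction ran 60 min at RT after 10 min compound preincubation; data scaled to 57 uM ketoconazole as 100% inhibition.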

[8] = target: Cytochrome P450 3A4 (Homo sapiens) (UniProt P08684); test: qHTS Assay for Activators of Cytochrome P450 3A4 (AID 885); note: nearly all actives have a fitted effect of over 65% in size
Procedure, shortened: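 Luminescent readout of luciferin formed from 25 uM Luciferin-PPXE (KM level) by 20 nM CYP3A4 in 200 mM KPO4, with 60 min NADPH-driven reaction at room temperature after 10 min compound exposure. Ketoconazole (57 uM) defined 100% inhibition.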

[9] = target: Cytochrome P450 2C19 (Homo sapiens) (UniProt P33261); test: qHTS Assay for Inhibitors and Substrates of Cytochrome P450 2C19 (AID 899); note: potency is the fitted concentration of half-maximal effect; nearly all actives have a fitted effect of over 60% in size
Cytochrome P450 2C19 (Homo sapiens), sequence (P33261 whole entry, looked up): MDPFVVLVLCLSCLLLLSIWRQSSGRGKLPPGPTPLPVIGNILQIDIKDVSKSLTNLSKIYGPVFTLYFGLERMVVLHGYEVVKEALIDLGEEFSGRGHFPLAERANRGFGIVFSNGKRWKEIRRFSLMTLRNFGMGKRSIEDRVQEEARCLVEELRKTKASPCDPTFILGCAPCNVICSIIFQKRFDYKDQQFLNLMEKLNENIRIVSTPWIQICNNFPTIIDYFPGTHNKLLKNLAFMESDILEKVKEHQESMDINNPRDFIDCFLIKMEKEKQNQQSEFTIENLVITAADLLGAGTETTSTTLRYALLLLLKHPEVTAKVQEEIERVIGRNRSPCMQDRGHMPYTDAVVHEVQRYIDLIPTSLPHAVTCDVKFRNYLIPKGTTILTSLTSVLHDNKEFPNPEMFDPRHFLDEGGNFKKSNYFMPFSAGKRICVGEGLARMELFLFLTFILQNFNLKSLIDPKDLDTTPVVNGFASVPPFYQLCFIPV
Procedure, shortened: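 In 50mM KPO4, the reaction held 5nM enzyme and KM-level (10uM) Luciferin-H EGE; it ran 60 min at 37C after NADPH regeneration and a 10 min compound preincubation. Luminescence values were scaled to 57uM ketoconazole as complete inhibition.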

[10] = target: Cytochrome P450 2C9 (Homo sapiens) (UniProt P11712); test: qHTS Assay for Inhibitors and Substrates of Cytochrome P450 2C9 (AID 883); note: potency is the fitted concentration of half-maximal effect; nearly all actives have a fitted effect of over 60% in size
Cytochrome P450 2C9 (Homo sapiens), sequence (P11712 whole entry, looked up): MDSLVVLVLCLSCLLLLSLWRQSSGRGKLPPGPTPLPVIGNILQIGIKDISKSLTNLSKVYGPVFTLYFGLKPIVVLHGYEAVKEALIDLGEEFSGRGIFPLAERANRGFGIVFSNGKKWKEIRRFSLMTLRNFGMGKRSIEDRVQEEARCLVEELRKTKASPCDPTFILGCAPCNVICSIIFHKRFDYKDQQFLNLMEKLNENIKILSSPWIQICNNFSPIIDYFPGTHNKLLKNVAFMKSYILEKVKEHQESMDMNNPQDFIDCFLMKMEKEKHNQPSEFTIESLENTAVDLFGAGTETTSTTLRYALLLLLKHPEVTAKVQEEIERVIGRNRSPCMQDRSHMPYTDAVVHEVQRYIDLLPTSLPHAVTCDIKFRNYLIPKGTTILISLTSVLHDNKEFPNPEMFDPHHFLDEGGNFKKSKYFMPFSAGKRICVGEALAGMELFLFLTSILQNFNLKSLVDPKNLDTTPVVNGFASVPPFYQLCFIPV
Procedure, shortened: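 CYP2C9 deoxyluciferin hydroxylation, 37C, 60 min with NADPH regeneration; 10nM enzyme, 100uM Luciferin-H (KM). Glo detection reagent stopped reaction; luminescence normalized to sulphaphenazole (57uM) full inhibition.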

[11] = target: Cytochrome P450 2D6 (Homo sapiens) (UniProt P10635); test: qHTS Assay for Inhibitors and Substrates of Cytochrome P450 2D6 (AID 891); note: potency is the fitted concentration of half-maximal effect; nearly all actives have a fitted effect of over 60% in size
Cytochrome P450 2D6 (Homo sapiens), sequence (P10635 whole entry, looked up): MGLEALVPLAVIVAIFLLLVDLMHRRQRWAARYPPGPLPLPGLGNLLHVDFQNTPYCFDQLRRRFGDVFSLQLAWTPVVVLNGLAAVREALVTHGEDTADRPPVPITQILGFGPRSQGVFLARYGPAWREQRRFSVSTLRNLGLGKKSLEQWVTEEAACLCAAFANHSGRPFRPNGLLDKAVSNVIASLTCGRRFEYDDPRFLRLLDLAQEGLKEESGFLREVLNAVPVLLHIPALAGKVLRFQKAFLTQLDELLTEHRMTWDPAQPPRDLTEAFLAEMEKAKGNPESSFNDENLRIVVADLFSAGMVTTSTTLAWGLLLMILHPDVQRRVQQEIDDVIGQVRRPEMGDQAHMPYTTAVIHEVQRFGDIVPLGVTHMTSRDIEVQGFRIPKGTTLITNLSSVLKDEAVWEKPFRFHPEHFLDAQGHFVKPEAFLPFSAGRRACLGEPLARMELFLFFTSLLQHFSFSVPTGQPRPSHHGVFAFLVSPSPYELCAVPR
Procedure, shortened: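 Luminescent read-out of luciferin formed by 5 nM human CYP2D6 demethylating 30 uM Luciferin-ME EGE (Km level) over 60 min at room temperature after NADPH regeneration addition. Data normalized to full inhibition by 1.43 uM quinidine.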

[12] = Confirmation and Secondary Assay for Modulators of Hemoglobin Beta Chain Splicing at IVS2 654 locus (AID 910);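 note: per-well total GFP intensity by laser scanning cytometry after 2-day treatment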
Procedure, shortened: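 HeLa cells stably carrying EGFP interrupted by mutant beta-globin IVS2-654 intron (CMV-driven) were treated with compound for 2 days at 37C; corrected splicing was scored as total peak GFP intensity per well (488 nm excitation, 500-520 nm emission).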

[13] = Confirmation and Secondary Assay for Modulators of Hemoglobin Beta Chain Splicing at IVS2 705 locus (AID 930);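 note: HeLa cells stably expressing the EGFP-705 splicing reporter; GFP fluorescence per well restored by corrected splicing of the IVS2-705 intron in EGFP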
Procedure, shortened: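 Splice-correction reporter: EGFP cDNA split by beta-globin intron 2 bearing the 705 mutation, stably in HeLa. Compound incubation 2 days, 37C; fluorescent objects 5-250 µm summed per well.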

Measured: Potency

Nc1nc(Cl)nc2c1ncn2[C@@H]1O[C@H](CO)[C@H](O)C1F (stereo partly specified)
inactive: [1] | CP335 | DFO2036 | DIV17 | DIV30 | PC26 | W2
active: [2] 0.907 µM | [3] 8.91 µM

CC1CCC(O)C/C1=C\C=C1/CCCC2(C)C1CCC2C(C)/C=C/C(C)C(C)C (stereo unspecified)
inactive: [2] | DFO2036

COc1ccc2cc1Oc1cc3c(cc1OC)CC[N+](C)(C)C3Cc1ccc(cc1)Oc1c(OC)c(OC)cc3c1C(C2)[N+](C)(C)CC3 (stereo unspecified)
inactive: [1] | [2] | [3] | CP335 | DIV17 | DIV30 | PC26

Cc1cnc(C(=O)O)cn1
inactive: [1] | [2] | [3] | CP335 | DIV17 | DIV30 | PC26 | W2

CCOC(=O)C(CCc1ccccc1)NC(C)C(=O)N1Cc2cc(OC)c(OC)cc2CC1C(=O)O (stereo unspecified)
inactive: [2] | [3] | DFO2036
active: DIV17 5.36 µM | DIV30 7.57 µM | PC26 6.75 µM | W2 5.36 µM

O=C(O)CC(O)CC(O)/C=C/c1c(C2CC2)nc2ccccc2c1-c1ccc(F)cc1 (stereo unspecified)
inactive: [1] | [3] | CP335 | DIV17 | DIV30 | PC26 | W2

Nc1nc2[nH]cc(CCc3ccc(C(=O)NC(CCC(=O)O)C(=O)O)cc3)c2c(=O)[nH]1 (stereo unspecified)
inactive: [2]
active: CP335 0.135 µM | DFO2036 0.0631 µM | W2 0.0757 µM

O=c1[nH]c(=O)n(C2C[C@H](O)[C@@H](CO)O2)cc1C(F)(F)F (stereo partly specified)
active: [2] 0.51 µM
inactive: [1] | CP335 | DFO2036 | DIV17 | DIV30 | PC26 | W2

C=C1[C@@H]2CC[C@H](C2)C1(C)C
inactive: [1] | [2] | [3] | CP335 | DFO2036 | DIV17 | DIV30 | PC26 | W2

OCC1O[C@@H](O[C@@H]2C(CO)OC(O)C(O)C2O)C(O)C(O)C1O (stereo partly specified)
inactive: [1] | [2] | [3] | CP335 | DFO2036 | DIV17 | DIV30 | PC26 | W2

CC1CN(c2c(F)c(N)c3c(=O)c(C(=O)O)cn(C4CC4)c3c2F)CC(C)N1 (stereo unspecified)
inactive: [1] | [2] | [3] | DFO2036 | DIV17 | DIV30 | PC26 | W2

COc1ccc(C(=O)/C(Br)=C/C(=O)O)cc1
active: [2] 14.4 µM
inactive: [1] | [3] | DFO2036 | PC26

CCCC(=O)Nc1c(I)cc(I)c(C[C@H](CC)C(=O)O)c1I
inactive: [1] | [2] | [3] | CP335 | DFO2036 | DIV17 | DIV30 | PC26

COc1cccc2c1C(=O)c1c(O)c3c(c(O)c1C2=O)C[C@@](O)(C(=O)CO)C[C@@H]3OC1CC(N)C(O)C(C)O1 (stereo partly specified)
active: [1] 50.1 µM | [3] 0.354 µM | CP335 1.2 µM | DFO2036 2 µM | DIV17 1.69 µM | DIV30 4.26 µM | PC26 4.78 µM | W2 0.675 µM
inactive: [2] | [4]

CC1(C)CC1C(=O)N/C(=C/CCCCSCC(N)C(=O)O)C(=O)O (stereo unspecified)
inactive: [2] | CP335 | DIV17 | DIV30 | PC26 | W2

COC(=O)[C@H]1C[C@@H]1[C@H](NS(=O)(=O)c1ccc(-c2ccccc2)cc1)c1ccccc1
inactive: [5]

CCN(CC)CCOCCOC(=O)C(CC)(CC)c1ccccc1 (tested in a mixture with another compound)
active: DIV17 1.51 µM | W2 0.849 µM
inactive: [1] | [2]

CO[C@@H]1/C=C\O[C@]2(C)Oc3c(C)c(O)c4c(O)c(c(/C=N\N5CCN(C)CC5)c(O)c4c3C2=O)NC(=O)/C(C)=C\C=C/[C@H](C)[C@H](O)[C@H](C)[C@H](O)[C@H](C)[C@H](OC(C)=O)[C@@H]1C
inactive: [6]

CC1(C)C(=O)C(c2ccccc2)=C2CN3C(=O)N(CCc4ccccc4)C(=O)C3(Cc3ccc(F)cc3)C=C21 (stereo unspecified)
active: [7] 3.16 µM
inactive: [5] | [6] | [8]

COC(=O)c1ccc(C(NC(=O)c2ccccc2)[C@]2(C)C[C@H]2C2CCCCC2)cc1 (stereo partly specified)
inactive: [5] | [8]
active: [9] 2.51 µM

COC(=O)C1(CC(C)C)C=C2C(=C(C(C)C)C(=O)C2C)CN1 (stereo unspecified)
inactive: [5] | [6] | [8]

O=C(NCc1ccccc1)[C@@H]1C[C@H]1[C@@H](NP(=O)(c1ccccc1)c1ccccc1)c1ccccc1
inactive: [5] | [6]

COC(=O)[C@@]1(Cc2ccc(OC)cc2)[C@H]2c3cc(C(=O)N(C)C)n(CCN4CNCC4=O)c3C[C@H]2CN1C(=O)c1ccccc1
inactive: [5] | [6]

COC(=O)[C@@]1(Cc2ccccc2)[C@H]2c3cc(C(=O)N4CCCC4)n(Cc4ccc(C(F)(F)F)nc4)c3C[C@H]2CN1C(=O)c1ccccc1
active: [10] 5.01 µM | [7] 3.16 µM
inactive: [5] | [6] | [8]

C=C1CC2C3C=C(C)C4=CC(=O)CCC4(C)C3CCC2(C)[C@@]1(OC(C)=O)C(C)=O (stereo partly specified)
inactive: [3] | DFO2036

CC1=C(C(=O)OCc2ccccc2)C(c2ccc(Cl)cc2)NC(=O)N1CCCCCC(=O)O (stereo unspecified)
inactive: [5] | [6] | [8]

C[C@@H](C(=O)Nc1ccc2ccccc2c1)[C@H]1C[C@]1(C)[C@H](NS(=O)(=O)c1ccc2ccccc2c1)c1ccccc1
active: [7] 7.94 µM | [11] 3.16 µM | [9] 0.251 µM
inactive: [5] | [6] | [8]

C[C@@H](C(=O)Cc1ccc2ccccc2c1)[C@@H]1C[C@@]1(C)[C@@H](NP(=O)(c1ccccc1)c1ccccc1)c1ccccc1
active: [10] 3.16 µM
inactive: [5] | [6] | [8]

CO/N=C(/C(=O)N[C@H]1C(=O)N2C(C(=O)O)=C(COC(C)=O)CSC12)c1csc(N)n1 (stereo partly specified)
active: [1] 39.8 µM
inactive: [7] | [12] | [13]

O=C(NCc1nc2ccccc2[nH]1)[C@H]1C[C@@H]1[C@H](NP(=O)(c1ccccc1)c1ccccc1)c1ccccc1
inactive: [5] | [6] | [8]

C[C@@H](C(=O)NCc1ccccn1)[C@H]1C[C@]1(C)[C@H](NC(=O)OCc1ccccc1)c1ccccc1
active: [7] 5.01 µM | [11] 12.6 µM | [9] 2 µM
inactive: [5] | [6] | [8]

COC(=O)[C@@]1(Cc2ccc(OC)cc2)[C@H]2c3cc(C(=O)N4CCCC4)n(Cc4cc(F)cc5c4OCOC5)c3C[C@H]2CN1C(=O)c1ccccc1
active: [10] 6.31 µM | [7] 2.51 µM | [9] 7.94 µM
inactive: [5] | [6] | [8]

Reference: PubChem BioAssay (NCATS)
